Test results taken from PubChem BioAssay (EPA / NIEHS).
Active and inactive are the calls of the source. How the source made its calls: active means hit-call score of the fitted dose curve at least 0.9, where 1 is the maximum; inactive means score below 0.9.

Assay: CCTE_Shafer_MEA_acute_per_burst_spike_number_mean: CCTE's Neural Acute Assay for Average Number of Spikes Per Burst, Shafer Lab (AID 2284015);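 further: hits are decreases in mean spikes per burst versus baseline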
How it was run: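 Read-out: percent change in mean spikes per burst, each well's post-exposure 40-min recording versus its own 40-min baseline. Rat cortical cultures, DIV 13 or 15, compounds 0.03-40 uM; DMSO is negative control, loss-of-signal fitting.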

Structure (SMILES) | outcome | AC50
CCOc1cc(C(C)(C)C)ccc1C1COC(c2c(F)cccc2F)=N1 (stereo not given) | inactive | 
CNC(=O)Oc1cccc2ccccc12 | inactive | 
CCOc1nc(F)cc2nc(S(=O)(=O)Nc3c(Cl)cccc3Cl)nn12 | inactive | 
C=C(C)CN(CC)c1c([N+](=O)[O-])cc(C(F)(F)F)cc1[N+](=O)[O-] | inactive | 
CCCN(CC)CC1COC2(CCC(C(C)(C)C)CC2)O1 (stereo not given) | inactive | 
CC(C)C1(C)N=C(c2ncccc2C(=O)O)NC1=O (stereo not given) | inactive | 
Cc1nc(N(C)C)nc(OC(=O)N(C)C)c1C | inactive | 
N#CN=C1SCCN1Cc1ccc(Cl)nc1 | inactive | 
CCCC(=NOCC)C1=C(O)CC(CC(C)SCC)CC1=O (stereo not given) |  | 29.1 µM (active)
CCOC(=O)C(C)OC(=O)c1cc(Oc2ccc(C(F)(F)F)cc2Cl)ccc1[N+](=O)[O-] (stereo not given) | inactive | 

Assay: CCTE_Shafer_MEA_acute_interburst_interval_mean: CCTE's Neural Acute Assay for Mean Interburst Interval, Shafer Lab (AID 2284016);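 further: percent change of mean interburst interval versus each well's own pre-dose baseline; curves fitted for decrease in interburst interval relative to DMSO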
How it was run: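 Rat cortical cultures, DIV 13/15; 20 min equilibration, 40 min baseline, compound 0.03-40 uM, 40 min re-recording, 37 C. Spikes detected at 8x rms noise (300-5000 Hz band-pass). Endpoint: % change in interburst interval, fitted in loss direction vs DMSO.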

Structure (SMILES) | outcome
CCOc1cc(C(C)(C)C)ccc1C1COC(c2c(F)cccc2F)=N1 (stereo not given) | inactive
CNC(=O)Oc1cccc2ccccc12 | inactive
CCOc1nc(F)cc2nc(S(=O)(=O)Nc3c(Cl)cccc3Cl)nn12 | inactive
C=C(C)CN(CC)c1c([N+](=O)[O-])cc(C(F)(F)F)cc1[N+](=O)[O-] | inactive
CCCN(CC)CC1COC2(CCC(C(C)(C)C)CC2)O1 (stereo not given) | inactive
CC(C)C1(C)N=C(c2ncccc2C(=O)O)NC1=O (stereo not given) | inactive
Cc1nc(N(C)C)nc(OC(=O)N(C)C)c1C | inactive
N#CN=C1SCCN1Cc1ccc(Cl)nc1 | inactive
CCCC(=NOCC)C1=C(O)CC(CC(C)SCC)CC1=O (stereo not given) | inactive
CCOC(=O)C(C)OC(=O)c1cc(Oc2ccc(C(F)(F)F)cc2Cl)ccc1[N+](=O)[O-] (stereo not given) | inactive

Assay: CCTE_Shafer_MEA_acute_burst_percentage_mean: CCTE's Neural Acute Assay for Percentage of Spikes in a Burst, Shafer Lab (AID 2284017);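 on AC50: curve fitted for loss of signal so potency reflects decreased burst percentage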
How it was run: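 Rat cortical cultures, DIV 13/15, 37 C. Spikes detected at 8x rms noise (300-5000 Hz band-pass). Burst spikes/total spikes averaged across electrodes per well; % change post- vs pre-treatment (40 min each), loss-of-signal fit vs DMSO.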

Structure (SMILES) | AC50 | outcome
CCOc1cc(C(C)(C)C)ccc1C1COC(c2c(F)cccc2F)=N1 (stereo not given) | 20 µM (active) | 
CNC(=O)Oc1cccc2ccccc12 |  | inactive
CCOc1nc(F)cc2nc(S(=O)(=O)Nc3c(Cl)cccc3Cl)nn12 |  | inactive
C=C(C)CN(CC)c1c([N+](=O)[O-])cc(C(F)(F)F)cc1[N+](=O)[O-] |  | inactive
CCCN(CC)CC1COC2(CCC(C(C)(C)C)CC2)O1 (stereo not given) |  | inactive
CC(C)C1(C)N=C(c2ncccc2C(=O)O)NC1=O (stereo not given) |  | inactive
Cc1nc(N(C)C)nc(OC(=O)N(C)C)c1C |  | inactive
N#CN=C1SCCN1Cc1ccc(Cl)nc1 |  | inactive
CCCC(=NOCC)C1=C(O)CC(CC(C)SCC)CC1=O (stereo not given) | 27.7 µM (active) | 
CCOC(=O)C(C)OC(=O)c1cc(Oc2ccc(C(F)(F)F)cc2Cl)ccc1[N+](=O)[O-] (stereo not given) |  | inactive

Assay: CCTE_Shafer_MEA_acute_burst_percentage_std: CCTE's Neural Acute Assay for Standard Deviation of Burst Percentage, Shafer Lab (AID 2284018);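 further: fitted in the negative direction so actives lower burst percentage SD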
How it was run: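 Rat primary cortical neurons on 48-well MEAs, DIV 13 or 15, 37 C. 40-min baseline then 40-min recording with compound (0.03-40 uM); well-level SD of per-electrode burst spike percentage, expressed as percent change from baseline.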

Structure (SMILES) | outcome
CCOc1cc(C(C)(C)C)ccc1C1COC(c2c(F)cccc2F)=N1 (stereo not given) | inactive
CNC(=O)Oc1cccc2ccccc12 | inactive
CCOc1nc(F)cc2nc(S(=O)(=O)Nc3c(Cl)cccc3Cl)nn12 | inactive
C=C(C)CN(CC)c1c([N+](=O)[O-])cc(C(F)(F)F)cc1[N+](=O)[O-] | inactive
CCCN(CC)CC1COC2(CCC(C(C)(C)C)CC2)O1 (stereo not given) | inactive
CC(C)C1(C)N=C(c2ncccc2C(=O)O)NC1=O (stereo not given) | inactive
Cc1nc(N(C)C)nc(OC(=O)N(C)C)c1C | inactive
N#CN=C1SCCN1Cc1ccc(Cl)nc1 | inactive
CCCC(=NOCC)C1=C(O)CC(CC(C)SCC)CC1=O (stereo not given) | inactive
CCOC(=O)C(C)OC(=O)c1cc(Oc2ccc(C(F)(F)F)cc2Cl)ccc1[N+](=O)[O-] (stereo not given) | inactive

Assay: CCTE_Shafer_MEA_acute_per_network_burst_spike_number_mean: CCTE's Neural Acute Assay for Average Number of Spikes in a Network Burst, Shafer Lab (AID 2284019);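 on AC50: curve fitted for loss of signal so actives reduce spikes per network burst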
How it was run: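 Rat primary cortical neurons on 48-well MEA at DIV 13 or 15, 37 C; compounds 0.03-40 uM, at least three wells each. 40-min baseline then 40-min exposure recording; percent change in mean spikes per network burst.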

Structure (SMILES) | outcome | AC50
CCOc1cc(C(C)(C)C)ccc1C1COC(c2c(F)cccc2F)=N1 (stereo not given) | inactive | 
CNC(=O)Oc1cccc2ccccc12 | inactive | 
CCOc1nc(F)cc2nc(S(=O)(=O)Nc3c(Cl)cccc3Cl)nn12 | inactive | 
C=C(C)CN(CC)c1c([N+](=O)[O-])cc(C(F)(F)F)cc1[N+](=O)[O-] | inactive | 
CCCN(CC)CC1COC2(CCC(C(C)(C)C)CC2)O1 (stereo not given) | inactive | 
CC(C)C1(C)N=C(c2ncccc2C(=O)O)NC1=O (stereo not given) | inactive | 
Cc1nc(N(C)C)nc(OC(=O)N(C)C)c1C | inactive | 
N#CN=C1SCCN1Cc1ccc(Cl)nc1 | inactive | 
CCCC(=NOCC)C1=C(O)CC(CC(C)SCC)CC1=O (stereo not given) |  | 20.1 µM (active)
CCOC(=O)C(C)OC(=O)c1cc(Oc2ccc(C(F)(F)F)cc2Cl)ccc1[N+](=O)[O-] (stereo not given) | inactive | 

Assay: CCTE_Shafer_MEA_acute_per_network_burst_spike_number_std: CCTE's Neural Acute Assay for Standard Deviation of Number of Spikes in a Network Burst, Shafer Lab (AID 2284020);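 further: fitted for decrease in spike-number SD versus DMSO so actives lower it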
How it was run: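 Rat primary cortical neurons on 48-well MEA (16 electrodes/well), treated DIV 13 or 15 at 0.03-40 uM, ≥3 wells per compound. 40 min recordings at 37 C before and after dosing; value is percent change in network-burst spike-number SD, negative direction vs DMSO.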

Structure (SMILES) | AC50 | outcome
CCOc1cc(C(C)(C)C)ccc1C1COC(c2c(F)cccc2F)=N1 (stereo not given) | 29 µM (active) | 
CNC(=O)Oc1cccc2ccccc12 |  | inactive
CCOc1nc(F)cc2nc(S(=O)(=O)Nc3c(Cl)cccc3Cl)nn12 |  | inactive
C=C(C)CN(CC)c1c([N+](=O)[O-])cc(C(F)(F)F)cc1[N+](=O)[O-] |  | inactive
CCCN(CC)CC1COC2(CCC(C(C)(C)C)CC2)O1 (stereo not given) |  | inactive
CC(C)C1(C)N=C(c2ncccc2C(=O)O)NC1=O (stereo not given) |  | inactive
Cc1nc(N(C)C)nc(OC(=O)N(C)C)c1C |  | inactive
N#CN=C1SCCN1Cc1ccc(Cl)nc1 |  | inactive
CCCC(=NOCC)C1=C(O)CC(CC(C)SCC)CC1=O (stereo not given) | 25.4 µM (active) | 
CCOC(=O)C(C)OC(=O)c1cc(Oc2ccc(C(F)(F)F)cc2Cl)ccc1[N+](=O)[O-] (stereo not given) |  | inactive
